{
  "source": "the supplement of paper PMC7695840",
  "note": "Counter-ions that a name gives are not always drawn.",
  "data": [
    {"system": "Staphylococcus aureus MW2 delta-mecA (mecA-)", "experiment": "normalized GFP fluorescence (growth of mecA- strain) (fraction of control range); higher = more growth of mecA- strain", "conditions": "compound concentration: 150 uM; cefoxitin: subinhibitory; fluorescent label: GFP", "method_in_brief": "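Compound at 150 μM (1.5% DMSO) in 1536-well plates received 5 µL/well of pre-induced S. aureus MW2 cells mixed 1:1, gene-carrying with DsRed and gene-deleted with GFP, in LB with a daily-set subinhibitory antibiotic dose, single replicate. After 20 h unshaken at 37 °C, 90% humidity, DsRed (540/590) and GFP (485/520) were measured and scaled per plate between single-strain control medians. Plates with high untreated ratios and rows with DsRed/GFP >10 were excluded.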", "values": [
      {"smiles": "Nc1nc(=O)n([C@@H]2CS[C@H](CO)O2)cc1F", "note": "[Emtricitabine]", "normalized GFP fluorescence": 0.4},
      {"smiles": "CC(C)c1nc(N(C)S(C)(=O)=O)nc(-c2ccc(F)cc2)c1/C=C/[C@@H](O)C[C@@H](O)CC(=O)O", "normalized GFP fluorescence": 0.207},
      {"smiles": "CN(Cc1cc(Br)cc(Br)c1N)C1CCCCC1", "normalized GFP fluorescence": 0.459},
      {"smiles": "OCCN1CCN(CCCN2c3ccccc3Sc3ccc(C(F)(F)F)cc32)CC1", "normalized GFP fluorescence": 0.0603},
      {"smiles": "O=C1c2ccccc2C(=O)C1c1ccccc1", "note": "[Phenindione (Rectadione)]", "normalized GFP fluorescence": 0.0982},
      {"smiles": "CCCC(=O)Nc1ccc(OCC(O)CNC(C)C)c(C(C)=O)c1", "note": "(stereo not given)", "normalized GFP fluorescence": 0.332},
      {"smiles": "CN1C2CCCC1CC(NC(=O)c1nn(C)c3ccccc13)C2", "note": "(stereo not given)", "normalized GFP fluorescence": 0.718},
      {"smiles": "COCCCOc1ccnc(C[S+]([O-])c2nc3ccccc3[nH]2)c1C", "note": "(stereo not given)", "normalized GFP fluorescence": 0.186},
      {"smiles": "COc1ccc2cc(CCC(C)=O)ccc2c1", "normalized GFP fluorescence": 0.292},
      {"smiles": "COc1cc(NC(C)CCCN)c2ncccc2c1", "note": "(stereo not given)", "normalized GFP fluorescence": -0.00346},
      {"smiles": "CC(C)(Sc1cc(C(C)(C)C)c(O)c(C(C)(C)C)c1)Sc1cc(C(C)(C)C)c(O)c(C(C)(C)C)c1", "normalized GFP fluorescence": 0.792},
      {"smiles": "CC(=O)N(O)CCCCCNC(=O)CCC(=O)N(O)CCCCCNC(=O)CCC(=O)N(O)CCCCCN", "normalized GFP fluorescence": 0.272},
      {"smiles": "CCN(CC)C(=O)C1(c2ccccc2)CC1CN", "note": "(stereo not given)", "normalized GFP fluorescence": 0.155},
      {"smiles": "C[n+]1ccccc1/C=N/O", "normalized GFP fluorescence": 0.332},
      {"smiles": "COC(=O)C1=C(C#N)NC(C)=C(C(=O)OC(C)C)C1c1cccc([N+](=O)[O-])c1", "note": "(stereo not given) [Nilvadipine (ARC029)]", "normalized GFP fluorescence": 0.333},
      {"smiles": "N=C(N)N", "normalized GFP fluorescence": 0.207},
      {"smiles": "COC1=CC(=O)C[C@@H](C)[C@]12Oc1c(Cl)c(OC)cc(OC)c1C2=O", "normalized GFP fluorescence": 0.227},
      {"smiles": "COc1cc(Nc2c(C#N)cnc3cc(OCCCN4CCN(C)CC4)c(OC)cc23)c(Cl)cc1Cl", "note": "[Bosutinib (SKI-606)]", "normalized GFP fluorescence": -0.0247},
      {"smiles": "CCOc1ccc(Cc2cc([C@@H]3O[C@H](CO)[C@@H](O)[C@H](O)[C@H]3O)ccc2Cl)cc1", "note": "[Dapagliflozin]", "normalized GFP fluorescence": 0.454},
      {"smiles": "Cc1cccc(N(C)C(=S)Oc2ccc3ccccc3c2)c1", "normalized GFP fluorescence": 0.561},
      {"smiles": "N[C@H]1C(O)O[C@H](CO)[C@@H](O)[C@@H]1O", "note": "(stereo not given in full)", "normalized GFP fluorescence": 0.468},
      {"smiles": "CN1CCOC(c2ccccc2)c2ccccc2C1", "note": "(stereo not given)", "normalized GFP fluorescence": 0.242},
      {"smiles": "N[C@H](C(=O)O)[C@H](O)c1ccc(O)c(O)c1", "note": "[Droxidopa (L-DOPS)]", "normalized GFP fluorescence": -0.00088},
      {"smiles": "CC(C)[C@H](N)C(=O)OCCOCn1cnc2c(=O)nc(N)[nH]c21", "note": "[Valaciclovir HCl]", "normalized GFP fluorescence": 0.302},
      {"smiles": "OCCOCCN1CCN(C2=Nc3ccccc3Sc3ccccc32)CC1", "note": "[Quetiapine fumarate (Seroquel)]", "normalized GFP fluorescence": 0.0887},
      {"smiles": "CC#CCn1c(N2CCC[C@@H](N)C2)nc2c1c(=O)n(Cc1nc(C)c3ccccc3n1)c(=O)n2C", "normalized GFP fluorescence": 0.315},
      {"smiles": "Clc1ccc2c(c1)CCc1cccnc1C2=C1CCNCC1", "note": "[Desloratadine]", "normalized GFP fluorescence": 0.102},
      {"smiles": "CCOC(=O)[C@H](CCc1ccccc1)N[C@H]1CS[C@H](c2cccs2)CN(CC(=O)O)C1=O", "note": "[Temocapril HCl]", "normalized GFP fluorescence": 0.372},
      {"smiles": "C/C=C/c1ccc(OC)cc1", "normalized GFP fluorescence": 0.443},
      {"smiles": "O=C1C(O)=C([C@H]2CC[C@H](c3ccc(Cl)cc3)CC2)C(=O)c2ccccc21", "note": "[Atovaquone (Atavaquone)]", "normalized GFP fluorescence": 0.714},
      {"smiles": "NCCCC[C@H](N[C@@H](CCc1ccccc1)C(=O)O)C(=O)N1CCC[C@H]1C(=O)O", "normalized GFP fluorescence": 0.972},
      {"smiles": "CN1CCc2cccc3c2[C@H]1Cc1ccc(O)c(O)c1-3", "normalized GFP fluorescence": 0.463},
      {"smiles": "CC1(C)NC(=O)N(c2ccc([N+](=O)[O-])c(C(F)(F)F)c2)C1=O", "normalized GFP fluorescence": 0.333},
      {"smiles": "CCN(CC)C(=O)c1ccc(O)c(OC)c1", "normalized GFP fluorescence": 0.00273},
      {"smiles": "CC(C)NCC(O)c1ccc(O)c(O)c1", "note": "(stereo not given) [Isoprenaline hydrochloride]", "normalized GFP fluorescence": 0.458},
      {"smiles": "COc1cc(C2Oc3ccc(C4Oc5cc(O)cc(O)c5C(=O)C4O)cc3OC2CO)ccc1O", "note": "(stereo not given) [Silymarin (Silybin B)]", "normalized GFP fluorescence": 0.34},
      {"smiles": "COc1ccc(C[C@@H]2c3cc(OC)c(OC)cc3CC[N@+]2(C)CCC(=O)OCCCCCOC(=O)CC[N@@+]2(C)CCc3cc(OC)c(OC)cc3[C@H]2Cc2ccc(OC)c(OC)c2)cc1OC", "note": "[Cisatracurium besylate (Nimbex)]", "normalized GFP fluorescence": 0.62},
      {"smiles": "CCCc1nn(C)c2c(=O)[nH]c(-c3cc(S(=O)(=O)N4CCN(C)CC4)ccc3OCC)nc12", "normalized GFP fluorescence": 0.331},
      {"smiles": "CC1=NN(c2ccccc2)C(=O)C1", "note": "[Edaravone (MCI-186)]", "normalized GFP fluorescence": 0.706},
      {"smiles": "CC(C)(C)NCC(O)COc1cccc2c1CC(O)C(O)C2", "note": "(stereo not given)", "normalized GFP fluorescence": 0.721}
    ]}
  ]
}
